From PubChem BioAssay AID1508622 (National Center for Advancing Translational Sciences (NCATS), 2021)
Activity calls are given as the source filed them. Calls follow the shape of the dose curve; as a rule, active = well fitted activation curve with a large enough effect; inconclusive = small, poorly fitted or top-dose-only effect; inactive = no such curve, though single readings can be large or run the other way.

experiment: Confirmatory qHTS for Identification of Small Molecule Activators of Huntingtin-Antisense Promoter Activity; conditions: HEK293 HTT-AS promoter firefly luciferase reporter, 24 h; series mostly up to 57.5 µM
In short: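 Activity normalized between vehicle control (0%) and zero RLU (-100%) from firefly luminescence (Dual-Glo). Compounds, up to 57.5 uM final, incubated 24 h at 37C on HEK293 reporter cells plated 24 h earlier.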

Potency, inactive:
Cc1oc(-c2ccc(C(=O)NCCCOC(C)C)cc2)nc1CS(=O)(=O)c1ccccc1
CCOc1ccc(C(=O)Nc2ccc(S(=O)(=O)N3CCCCC3c3cccnc3)cc2)cc1 (centres undefined)
Cc1cc(C)c(S(=O)(=O)NCCc2csc3nc(-c4ccc(Cl)cc4)nn23)c(C)c1
CCOc1ccc(NC(=O)c2c(Nc3ccccc3C)sc(C(=O)c3ccc(Cl)cc3)c2N)cc1
Cc1nc2cccnc2n1-c1cccc(C(=O)NCc2ccc(OC(C)C)cc2)c1
CO[C@H]1C=CC=C(C)C(=O)NC2=CC(=O)C(NCCN(C)C)=C(C[C@@H](C)C[C@H](OC)[C@@H](O)[C@@H](C)C=C(C)[C@@H]1OC(N)=O)C2=O
Cc1cc(NC(=O)NCc2ccc3c(c2)CCN3C(=O)c2ccccc2)ccc1Br
O=C(CCc1cn(Cc2ccc(F)cc2)c2ccccc12)NC1CCCCC1
CCc1cccc(NS(=O)(=O)c2ccc3c(c2)CC(C)N3C(=O)C2CC2)c1 (centres undefined)
CCOC(=O)c1cccc(NC(=O)CCn2c(-c3ccc(F)cc3)cc(C(=O)OCC)c2C)c1
COc1ccc(CCNC(=O)c2ccc3c(c2)CCN3S(=O)(=O)c2ccc(C)cc2)cc1
COc1ccc(N2CCN(C(=O)c3ccc4c(=O)n(CCc5ccc(OC)c(OC)c5)c(=O)[nH]c4c3)CC2)cc1
Cc1ccc(Cn2c(SCc3ccc(C(=O)NC4CCCC4)cc3)nc3ccncc32)cc1
Cc1ccc(Nc2cc(C(=O)NC3CCCC3)c3ccccc3n2)cc1C
